Measured values: PubChem BioAssay AID493034 (The Scripps Research Institute Molecular Screening Center, 2011)
Among all 2,400 compounds or so, about 2,200 (92%) were called active.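 Rule for the calls: active = mean inhibition over triplicate runs exceeds the cutoff derived for the earlier primary screen (cut at about 25% in these data); inactive = the rest.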 The set was probably picked from earlier hits. This is one part of the list.

Each molecule was assayed against Platelet-activating factor acetylhydrolase IB subunit alpha2 (Homo sapiens) (UniProt P68402) (assay: PAFAH1B2 inhibitors, confirmation, biochemical, fluorescence polarization, FP-rhodamine probe, triplicate (AID 493034;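 note: 0% = enzyme with DMSO and 100% = wells lacking PAFAH1B2 protein; inhibitors lower polarization by leaving the probe unbound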)). Details: recombinant PAFAH1B2, FP-rhodamine probe fluorescence polarization; at 3.39 µM; active compounds read high.
Sequence of Platelet-activating factor acetylhydrolase IB subunit alpha2 (Homo sapiens) (P68402 whole entry, looked up): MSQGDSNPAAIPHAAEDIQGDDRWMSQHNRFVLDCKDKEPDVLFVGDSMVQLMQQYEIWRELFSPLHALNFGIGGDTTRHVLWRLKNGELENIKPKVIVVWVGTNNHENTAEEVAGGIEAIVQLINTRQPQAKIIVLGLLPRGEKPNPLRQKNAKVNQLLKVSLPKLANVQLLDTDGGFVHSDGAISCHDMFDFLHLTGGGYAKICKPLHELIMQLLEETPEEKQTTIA

SMILES	inhibition
Cc1ccc(S(=O)(=O)n2ccc3c(OCCOCCSCC(NC(=O)OC(C)(C)C)C(=O)O)cccc32)cc1 (stereo not drawn)	85.8% (active)
NC(=NCCc1ccc(Cl)cc1)NS(=O)(=O)c1ccccc1	49.9% (active)
CCC(C)CCCCCCCCCCC(=O)O (stereo not drawn)	16.6% (inactive)
CN(Cc1ccccc1)C(=O)CN1CCN(S(=O)(=O)c2ccc(Cl)c(Cl)c2)CC1	22.8% (inactive)
Cc1nn(-c2ccccc2)c(Cl)c1CN(C(=O)CCl)c1ccc(Cl)cc1	21.7% (inactive)
CC(Oc1ccc(Cl)cc1)C(=O)OCC(=O)Nc1ncc(Cl)cc1Cl (stereo not drawn)	23.2% (inactive)
Cc1ccc(S(=O)(=O)N2CCCCC2)cc1C(=O)OCC(=O)N1c2ccccc2NC(=O)C1(C)C	23.6% (inactive)
O=C(NNS(=O)(=O)c1cccc(Cl)c1)c1cc(-c2ccc(F)cc2)nc2ccccc12	48.9% (active)
CC(C)(C)n1cnc2cc(NCc3ccc(Br)cc3)ccc21	35.2% (active)
Cc1ccc(S(=O)(=O)N2[C@@H](c3ccc(Cl)cc3)C(C(=O)O)=CC[C@H]2c2ccc(Cl)c(Cl)c2)cc1	85.8% (active)
Cc1ccc2[nH]c(C(=O)O)c(NC(=O)[C@@H]3C[C@@H]3c3ccccc3)c2c1	17.5% (inactive)
CC(=O)Nc1ccc(NC(=O)C(C)OC(=O)C2(c3ccc(F)cc3)CCCC2)cc1 (stereo not drawn)	23.3% (inactive)
COc1ccc2[nH]c(C(=O)NCCN3CCOCC3)cc2c1	6.21% (inactive)
CCc1ccc(-c2nc(CSCC(=O)N3CCN(c4ccccn4)CC3)c(C)o2)cc1	53% (active)
CC(NC(=O)CN(C)S(=O)(=O)c1cccc2nsnc12)c1ccccc1 (stereo not drawn)	22.2% (inactive)
CC(=O)C[C@@H](O)CC(=O)[C@H]1OC(=O)CCCCCCCCc2ccccc21	43.6% (active)
Cc1ccc(C)c(NC(=S)NCCSc2ccc(Cl)cc2)c1	23.1% (inactive)
COc1oc(C(=O)NC2CCCCC2)c(-c2ccc(Cl)cc2)c1S(=O)(=O)c1ccccc1	11.3% (inactive)
CCCCCCCCCCS(=O)(=O)N/N=C/c1ccc([N+](=O)[O-])cc1	20.3% (inactive)
CCOC(=O)c1ccccc1NC(=O)CSc1nnc(C)c(=O)[nH]1	22.2% (inactive)
O=C(O)c1ccc(Cl)c(S(=O)(=O)N(Cc2ccccc2)c2ccc(F)cc2)c1	22.7% (inactive)
O=C(O)c1[nH]c2ccccc2c1C(c1cc(Cl)cc([N+](=O)[O-])c1O)c1c(C(=O)O)[nH]c2ccccc12	43.8% (active)

SMILES	inhibition
O=C(O)C1=C[C@H](c2ccc(C(F)(F)F)cc2)C[C@H](OCc2ccc(CO)cc2)O1	26% (active)
C=CCNC(=O)C1CCN(S(=O)(=O)c2ccc(Br)cc2)CC1	23.8% (inactive)
O=C(O)CN1C(=O)/C(=C\c2cccc(OCc3ccc(Cl)cc3)c2)SC1=S	68.2% (active)
CC(C)(C)[C@H]1COC(=O)[C@@H](Cc2ccc(F)cc2)CC/C=C/C[C@@H](CC(=O)N[C@H](CO)Cc2ccccc2)C(=O)N1	26.6% (active)
CC12CC3CC(C)(C1)CC(C(=O)N1CCN(C(=O)c4ccco4)CC1)(C3)C2	16.1% (inactive)
Cc1ccc(C)c(NC(=O)CN(C)C(=O)c2ccc3[nH]c4c(c3c2)CC(C)CC4)c1 (stereo not drawn)	29.8% (active)
Nc1nc(-c2ccccc2)cs1	35.5% (active)
COc1cc(/C=N/NC(=O)c2cc(C34CC5CC(CC(C5)C3)C4)[nH]n2)ccc1O	24.7% (active)
ONC(=Nc1ccc(Cl)cc1)c1ccccc1	23.1% (inactive)
O/N=C/c1ccc2ccccc2c1	43.9% (active)
CCOc1cc(/C=C(/C#N)c2ccc(F)cc2)ccc1OCc1ccc(C(=O)O)o1	4.35% (inactive)
Cc1ccc2c(c1)C=CC(C)N2C(=O)c1ccccc1 (stereo not drawn)	21.4% (inactive)
Cc1ccc(S(=O)(=O)N2[C@@H](c3ccc(Cl)cc3)C(C(=O)O)=CC[C@H]2c2ccc(C(C)C)cc2)cc1	95.9% (active)
O=C(Nc1ccc(N2CCOCC2)cc1)C1(c2ccc(Cl)cc2)CCC1	78.4% (active)
CC1(C)Cc2ccccc2C2=C(C(=O)N3CCCCCC3)C(=O)C(=O)N21	64.2% (active)
Cc1ccc(S(=O)(=O)N2[C@@H](c3ccc(Br)cc3)C(C(=O)O)=CC[C@H]2c2ccc3c(c2)OCO3)cc1	59.1% (active)
COc1cccc(/C=N/Nc2ccc(S(=O)(=O)Nc3ccccc3C(=O)O)cc2[N+](=O)[O-])c1O	20.4% (inactive)
Cc1ccc(C)c(Cn2nnc3c(=O)[nH]c(C(=O)NCC4CCCO4)nc32)c1 (stereo not drawn)	5.01% (inactive)
CCOC(=O)CSc1nnc(NC(=O)CN2CCN(C=O)CC2)s1	3.79% (inactive)
Cc1ccc(COc2ccc(/C=N/O)cc2)cc1	22.1% (inactive)
N#Cc1c(-c2ccccc2)nc(SCc2ccc(Cl)cc2)[nH]c1=O	40% (active)
O=C1C(=O)C(c2ccccc2)C(=O)C1c1ccccc1 (stereo not drawn)	25.4% (active)

SMILES	inhibition
S=C(NCCc1ccc(Cl)cc1)NC1CCCCC1	22.8% (inactive)
O=C(CCN1C(=O)/C(=C/c2ccccc2)SC1=S)N[C@@H](CO)Cc1ccccc1	66.8% (active)
O=C(Oc1ccc(OC(=O)c2ccco2)c(S(=O)(=O)c2ccc(Br)cc2)c1)c1ccco1	34% (active)
O=C1OC[C@@H]2CCCN2C(=O)[C@H](CC(=O)N(CCO)Cc2ccccc2)C/C=C\C[C@H]1Cc1ccc(F)cc1	33.2% (active)
Cc1ccc(-c2csc(NCCn3c(C)nc4cc(C(F)(F)F)ccc43)n2)cc1	23.5% (inactive)
CC(=O)NN1C(=O)/C(=C/c2ccc(C(C)C)cc2)SC1=S	28.4% (active)
COc1cc(C=O)ccc1OCCSc1ccc(C)cc1	23% (inactive)
C[C@@H]1CN([C@H](C)CO)C(=O)c2cccc(NC(=O)Nc3ccc(F)cc3)c2O[C@H]1CN(C)C(=O)Nc1ccc(C(F)(F)F)cc1	39.6% (active)
Cc1ccc(CNC(=O)Nc2ccc(Cl)cc2)cc1	1.92% (inactive)
O=C(O)CCc1ccc(S(=O)(=O)Nc2cc(C(F)(F)F)ccc2N2CCCC2)cc1	13.5% (inactive)
O=C(Cc1ccc(Br)cc1)Nc1ncc([N+](=O)[O-])s1	28.4% (active)
O=C(NNC(=S)NC(=O)C12CC3CC(CC(C3)C1)C2)c1ccncc1	38.2% (active)
S=c1[nH]nc(-c2ccc(Cl)cc2)n1Cc1ccccc1	32% (active)
CN(CCc1ccccn1)C(=S)NC(=O)c1ccco1	3.54% (inactive)
CNc1nc(NCCOC23CC4CC(CC(C4)C2)C3)nc(OCC(F)(F)F)n1	22.2% (inactive)
Cc1ccc(S(=O)(=O)N/N=C/c2cccn2-c2ccc(Cl)cc2)cc1	45% (active)
O=C(O)c1ccc(N=Nc2c(O)[nH]c3ccc(Br)cc23)cc1	25.6% (active)
CC(C)CCNC(=O)Cc1c(C(=O)O)[nH]c2ccc(Cl)cc12	43.9% (active)
Cc1ccc(S(=O)(=O)Nc2ccc(Cl)cc2C(=O)c2ccc(F)cc2)cc1	27.2% (active)
O=C1N[C@@H](Cc2ccccc2)COC(=O)[C@@H](Cc2ccc(F)cc2)C/C=C\C[C@@H]1CC(=O)N(CCO)Cc1ccccc1	37.2% (active)
CC(=O)c1sc(NC(=O)C2(F)C(F)(F)C(F)(F)C(F)(F)C(F)(F)C2(F)F)nc1C	28.6% (active)
CCc1cccc(Nc2cnn(C34C[C@@H]5C[C@@H](CC(CC(=O)O)(C5)C3)C4)c(=O)c2Cl)c1	20.4% (inactive)

SMILES	inhibition
CCn1cnc2cc(NCc3ccc(Cl)cc3)ccc21	20.5% (inactive)
O=C(O)C1=CC[C@@H](c2ccc(Cl)cc2)N(S(=O)(=O)c2ccc(Cl)cc2)[C@H]1c1ccc(Br)cc1	86.3% (active)
CN1CCN(S(=O)(=O)c2ccc(Sc3nnc(-c4cccs4)n3-c3ccccc3)nc2)CC1	21.5% (inactive)
CSCCC(NS(=O)(=O)c1ccc(Cl)cc1)C(=O)OCc1cccc(Cl)c1 (stereo not drawn)	23.1% (inactive)
CCCCNC(=O)c1cccc(S(=O)(=O)N2CC3(C)CC2CC(C)(C)C3)c1 (stereo not drawn)	19.5% (inactive)
Cc1ccc(S(=O)(=O)N2[C@@H](c3ccc(C(C)(C)C)cc3)C(C(=O)O)=CC[C@H]2c2ccc(C(C)C)cc2)cc1	89.3% (active)
CCN1C(=O)N/C(=C/c2cc(C)n(Cc3ccccc3)c2C)C1=O	77.5% (active)
CC1CCN(S(=O)(=O)c2ccc(NC(=O)Cc3cccs3)cc2)CC1	19.6% (inactive)
CC(C(=O)O)N1C(=O)C2C3CC(C2C1=O)C1C(c2ccccc2)c2sc(=O)[nH]c2SC31 (stereo not drawn)	43.1% (active)
CC(NCc1ccc(OCc2ccc(Cl)cc2)cc1)C(O)c1ccccc1 (stereo not drawn)	68.7% (active)
COc1ccccc1NC(=S)NCCc1ccc(Cl)cc1	25.7% (active)
O=C(CCc1ccc(O)cc1)c1c(O)cc(O)cc1O	22.2% (inactive)
CC1CCCC(NC(=O)c2cccc(S(=O)(=O)NCc3ccccc3)c2)C1C (stereo not drawn)	18.3% (inactive)
CCC1=NN2C(=N)/C(=C\c3cccn3-c3ccc(Cl)cc3)C(=O)N=C2S1	36.4% (active)
CC(=O)C[C@H](O)CC(=O)[C@H]1OC(=O)CCCCCCCCc2ccccc21	31.4% (active)
COc1ccc([N+](=O)[O-])cc1N(CC(=O)NCCSc1ccc(C)cc1)S(C)(=O)=O	22.5% (inactive)
CCc1ccc([C@@H]2CC=C(C(=O)O)[C@H](c3ccc(C(C)(C)C)cc3)N2S(=O)(=O)c2ccc(C)cc2)cc1	97.5% (active)
Clc1ccc(SCCn2ccnc2)cc1	37.8% (active)
COc1ccc(/C=C2\SC(=O)N(CCCC(=O)Nc3cc(Cl)ccc3C(=O)O)C2=O)cc1	40.3% (active)
CC(C)(C)NC(=O)C(=O)NNC(=O)COc1ccc(Br)cc1	23.5% (inactive)
Cc1ccccc1C(=O)N1CCN(c2ccc(NC(=O)CSc3ccc(Cl)cc3)cc2)CC1	23.5% (inactive)
O=C(O)CN1C(=O)C2C3CC(C2C1=O)C1C(c2ccc(Cl)cc2)c2sc(=O)[nH]c2SC31 (stereo not drawn)	37.1% (active)
